Bioassay records: PubChem, several laboratories
A selection: hits, their analogues and other compounds. The true share with any hit is near 0.74%.
Vc quorum ag: inducers of Vibrio cholerae quorum light production without autoinducers, primary screen, BH1578 luxS cqsA deficient, single point; activation, % at 18.7 µM; V. cholerae BH1578 lux reporter, luminescence, 6 h; AID 588436, 2011; 350,000 tested, 0.16% active; in the data active = activation mostly above about 9.7%, no sharp cut-off
FadD28 FP inh: inhibitors of FadD28 bisubstrate probe binding, primary screen, biochemical, fluorescence polarization, single point | Mycobacterium tuberculosis FadD28 fatty-acid-AMP ligase | inhibition, % at 12.5 µM | 360,000 tested, 0.22% active | AID 588549, 2011; in the data active = inhibition above about 8.5%, passing the limit was not always enough
MazF activator: activators of E. coli MazEF toxin-antitoxin RNase, primary screen, biochemical, fluorescence, uHTS; activation, % at 20 µM; 350,000 tested, 0.32% active; FAM/BHQ RNA-DNA oligo cleavage fluorescence, 5 h; Endoribonuclease toxin MazF (Escherichia coli (strain K12)), P0AE70; in the data active = activation above about 50%
Target sequence (P0AE70 whole entry, looked up): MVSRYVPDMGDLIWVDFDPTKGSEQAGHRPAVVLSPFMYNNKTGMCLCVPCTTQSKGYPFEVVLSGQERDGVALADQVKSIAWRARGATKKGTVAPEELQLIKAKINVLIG
Rv3671c inh: Rv3671c serine protease inhibitors, primary screen, biochemical, fluorescence polarization, M. tuberculosis H37Rv | P9WHR9 | inhibition, % at 5.96 µM | 320,000 tested, 0.048% active; in the data active = inhibition above about 38%;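 note: extracellular domain of Rv3671c used as enzyme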
Target sequence (P9WHR9 whole entry, looked up, the tested form may be a part): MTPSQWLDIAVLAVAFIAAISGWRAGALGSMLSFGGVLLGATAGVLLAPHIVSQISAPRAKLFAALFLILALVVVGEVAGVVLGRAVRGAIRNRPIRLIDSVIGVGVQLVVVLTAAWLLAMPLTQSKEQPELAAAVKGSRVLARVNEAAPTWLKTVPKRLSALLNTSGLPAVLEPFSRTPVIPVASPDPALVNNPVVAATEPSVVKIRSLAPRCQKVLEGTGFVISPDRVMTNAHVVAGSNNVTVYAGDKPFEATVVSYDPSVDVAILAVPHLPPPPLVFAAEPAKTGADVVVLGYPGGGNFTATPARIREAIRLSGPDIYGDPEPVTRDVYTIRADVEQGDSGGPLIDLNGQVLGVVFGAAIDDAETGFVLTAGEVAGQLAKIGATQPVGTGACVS
Mtb UGM inh: M. tuberculosis UGM enzyme inhibitors, primary screen, biochemical, fluorescence polarization, single point; 320,000 tested, 0.06% active; purified UGM, fluorescence polarization probe displacement; inhibition, % at 10 µM; UDP-galactopyranose mutase (Mycobacterium tuberculosis (strain ATCC 25618 / H37Rv)), …; in the data active = inhibition above about 10%, passing the limit was not always enough
Mtb bLac sens: beta-lactam sensitization of Mtb H37Rv, H37Rv; M. tuberculosis H37Rv growth with meropenem, percent inhibition; inhibition, % at 25 µM; 330,000 tested, 0.27% active; AID 434955, 2010; call rule not given here;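 note: growth measured after seven days incubation then overnight dye step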
Numbers stand for hits.

For Cc1ccc(C)c(C(=O)CN2C(=O)NC3(CCCCCCC3)C2=O)c1 the results were Vc quorum ag inactive, FadD28 FP inh inactive, MazF activator inactive, Rv3671c inh inactive, Mtb UGM inh inactive and Mtb bLac sens inactive.
`CCOC(=O)C1CCCN(C(=O)c2cc(Nc3ccc(OC)cc3)nc3ccccc23)C1` (stereo not given) gave Vc quorum ag inactive, FadD28 FP inh 21.6, MazF activator inactive, Rv3671c inh inactive, Mtb UGM inh inactive and Mtb bLac sens inactive.
`Cc1ccccc1OCC(=O)OCC(=O)N1CCc2ccccc21` gave Vc quorum ag inactive, FadD28 FP inh inactive and MazF activator inactive.
`CC1(C)CC(=O)C2=C(C1)OC(N)=C(C#N)[C@@H]2c1ccccc1[N+](=O)[O-]` gave Vc quorum ag inactive, FadD28 FP inh inactive, MazF activator 78, Rv3671c inh inactive, Mtb UGM inh inactive and Mtb bLac sens inactive.
CCN1CCN(c2cc(N3CCN(C(=O)c4ccco4)CC3)c3c4c(onc24)-c2ccccc2C3=O)CC1 was read as Vc quorum ag inactive, FadD28 FP inh inactive, MazF activator inactive, Rv3671c inh inactive, Mtb UGM inh inactive and Mtb bLac sens inactive.
For CC[C@]12c3[nH]c4ccc(OC)cc4c3CCN1C(=O)C(CC(=O)NCCCOC)C[C@@H]2C(=O)N1CCN(C(=O)C2CC2)CC1 (stereo not given in full) the results were Vc quorum ag inactive, FadD28 FP inh inactive and MazF activator 75.
For O=C(CSc1nnc(SCc2cccc3ccccc23)s1)N/N=C/c1c[nH]c2ccccc12 the results were Vc quorum ag inactive, FadD28 FP inh inactive, MazF activator inactive, Rv3671c inh inactive, Mtb UGM inh inactive and Mtb bLac sens inactive.
Cc1cccc(-n2c(/C=C/c3ccc([N+](=O)[O-])o3)nc3ccccc3c2=O)c1 was read as Vc quorum ag inactive, FadD28 FP inh inactive, MazF activator 90.3, Rv3671c inh inactive and Mtb bLac sens inactive.
`O=C(O)c1cccc(NN=C2c3ccccc3-c3ccccc32)c1` gave Vc quorum ag inactive, FadD28 FP inh 13.3 and MazF activator inactive.
`CC(C)[C@H](NC(=O)c1ccccc1F)C(=O)NC1CCCCC1` gave Vc quorum ag inactive, FadD28 FP inh inactive, MazF activator inactive, Rv3671c inh inactive, Mtb UGM inh inactive and Mtb bLac sens inactive.
Screening CCN(CC)c1ccc(/C=c2\sc3nnc(-c4ccccc4Cl)n3c2=O)cc1 returned Vc quorum ag inactive, FadD28 FP inh 19, MazF activator inactive, Rv3671c inh inactive, Mtb UGM inh inactive and Mtb bLac sens inactive.
`O=C(NNC(=O)c1ccc2ccccc2c1)c1cccc(Cl)c1` gave Vc quorum ag inactive, FadD28 FP inh inactive and MazF activator inactive.
For NC(=O)c1ncn([C@@H]2O[C@H](CNCc3cc(Cl)ccc3OCc3ccc(Cl)cc3)[C@@H](O)[C@H]2O)n1 the results were Vc quorum ag inactive, FadD28 FP inh inactive and MazF activator inactive.
O=c1cc(CN2CCCc3ccccc32)nc2sccn12 was read as Vc quorum ag inactive, FadD28 FP inh inactive, MazF activator 91.4, Rv3671c inh inactive, Mtb UGM inh inactive and Mtb bLac sens inactive.
For COc1ccc(CCNC(=S)N2CCN(S(=O)(=O)c3ccccc3F)CC2)cc1 the results were Vc quorum ag inactive, FadD28 FP inh inactive, MazF activator inactive, Rv3671c inh inactive, Mtb UGM inh inactive and Mtb bLac sens inactive.
O=C(Cc1cccs1)Nc1cc(SCCO)cc([N+](=O)[O-])c1 was read as Vc quorum ag inactive, FadD28 FP inh inactive, MazF activator inactive, Rv3671c inh inactive, Mtb UGM inh 11 and Mtb bLac sens inactive.
For CCn1c(C)cc(/C=C2/NC(=O)N(CC(=O)Nc3cccc(C)c3)C2=O)c1C the results were Vc quorum ag inactive, FadD28 FP inh inactive, MazF activator inactive, Rv3671c inh inactive, Mtb UGM inh inactive and Mtb bLac sens inactive.
Screening COc1cc(=O)n(C)c2ccccc12 returned Vc quorum ag 20.7, FadD28 FP inh inactive, MazF activator inactive, Rv3671c inh inactive, Mtb UGM inh inactive and Mtb bLac sens inactive.
`COc1ccc(Nc2nc3ccccc3nc2-n2nc(C)cc2C)cc1` gave Vc quorum ag inactive, FadD28 FP inh inactive, MazF activator 178.1, Rv3671c inh inactive, Mtb UGM inh inactive and Mtb bLac sens inactive.
O=C(O)c1cc(N=Nc2c(O)ccc3ccccc23)cc(C(=O)O)c1 was read as Vc quorum ag inactive, FadD28 FP inh 13 and MazF activator inactive.
O=C(CC1CCCCC1)NCC1CCCO1 (stereo not given) was read as Vc quorum ag 16.7, FadD28 FP inh inactive, MazF activator inactive, Rv3671c inh inactive, Mtb UGM inh inactive and Mtb bLac sens inactive.
COc1ccccc1NC(=O)NC1(C(=O)N2CCCCC2)CCCCC1 was read as Vc quorum ag inactive, FadD28 FP inh inactive, MazF activator inactive, Rv3671c inh inactive, Mtb UGM inh inactive and Mtb bLac sens inactive.
Screening COc1ccc(CCNC(=O)c2ccc3c(c2)SC2=NS(=O)(=O)CCN23)cc1 returned Vc quorum ag inactive, FadD28 FP inh inactive, MazF activator inactive, Rv3671c inh inactive, Mtb UGM inh inactive and Mtb bLac sens inactive.
`COc1ccc(CCNC(=O)c2ccc(-c3ccc([N+](=O)[O-])cc3)o2)cc1OC` gave Vc quorum ag inactive, FadD28 FP inh inactive, MazF activator 59, Rv3671c inh inactive, Mtb UGM inh inactive and Mtb bLac sens inactive.
For Cc1cccc(NC(=O)CN2C(=O)N/C(=C/c3ccc(C)o3)C2=O)c1 the results were Vc quorum ag inactive, FadD28 FP inh inactive, MazF activator inactive, Rv3671c inh inactive, Mtb UGM inh inactive and Mtb bLac sens inactive.
CCCCCC[N+](C)(C)CCSSCC[N+](C)(C)CCCCCC was read as Vc quorum ag inactive, FadD28 FP inh inactive, MazF activator inactive, Rv3671c inh inactive, Mtb UGM inh inactive and Mtb bLac sens inactive.
For CN(C(=O)c1cccc(NC(=O)Cc2ccc(NC(=O)C3CCN(C(=O)CCc4ccccc4)CC3)cc2)c1)C1CCCCC1 the results were Vc quorum ag inactive, FadD28 FP inh inactive and MazF activator inactive.
`CCCCN1C2=C(C(=O)CCC2)C(c2ccc(Cl)c(Cl)c2)C2=C1c1ccccc1C2=O` (stereo not given) gave Vc quorum ag inactive, FadD28 FP inh inactive, MazF activator 60, Rv3671c inh inactive, Mtb UGM inh inactive and Mtb bLac sens inactive.
